Drawing on ChEMBL document CHEMBL1961873, “Compounds: GSK PKIS; Assays: Nanosyn kinase panel” (2012), this text covers inhibition for nine compounds.

Assay [1] concerns the target Sphingosine kinase 1 (Homo sapiens) (UniProt Q9NYA1). To be noted: at 1 µM.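 Further: mean SPHK1 inhibition value reported from the GSK PKIS kinase panel screen.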
Assay [2] has as its target T1, Sphingosine kinase 2 (Homo sapiens) (UniProt Q9NRA0).
T1 sequence (whole entry): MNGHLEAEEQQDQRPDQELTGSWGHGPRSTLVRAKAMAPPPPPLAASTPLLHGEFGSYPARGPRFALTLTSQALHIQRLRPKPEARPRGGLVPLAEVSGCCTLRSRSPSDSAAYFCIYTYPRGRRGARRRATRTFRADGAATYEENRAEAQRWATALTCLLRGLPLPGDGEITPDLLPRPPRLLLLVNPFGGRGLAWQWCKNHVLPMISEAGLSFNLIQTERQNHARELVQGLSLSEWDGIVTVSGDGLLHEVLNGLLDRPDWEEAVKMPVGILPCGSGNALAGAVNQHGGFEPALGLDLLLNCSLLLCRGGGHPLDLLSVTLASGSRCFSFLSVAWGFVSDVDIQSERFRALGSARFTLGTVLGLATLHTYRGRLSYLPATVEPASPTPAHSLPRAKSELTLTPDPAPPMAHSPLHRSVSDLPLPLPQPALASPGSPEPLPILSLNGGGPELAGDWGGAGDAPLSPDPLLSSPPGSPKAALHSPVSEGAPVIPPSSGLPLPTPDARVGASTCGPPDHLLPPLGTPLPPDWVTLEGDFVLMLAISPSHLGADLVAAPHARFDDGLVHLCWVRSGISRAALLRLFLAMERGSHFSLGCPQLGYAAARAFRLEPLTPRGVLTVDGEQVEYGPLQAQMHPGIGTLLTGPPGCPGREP
To be noted: at 0.1 µM.

The target in assay [3] is T1, Sphingosine kinase 2 (Homo sapiens). To be noted: at 1 µM.
Assay [4] concerns the target Casein kinase II subunit alpha (Homo sapiens) (UniProt P68400). To be noted: at 0.1 µM.
Assay [5] has the same target. The note with it: at 1 µM.
For assay [6], the target named is T2, Inhibitor of nuclear factor kappa-B kinase subunit alpha (Homo sapiens) (UniProt O15111).
T2 sequence (whole entry): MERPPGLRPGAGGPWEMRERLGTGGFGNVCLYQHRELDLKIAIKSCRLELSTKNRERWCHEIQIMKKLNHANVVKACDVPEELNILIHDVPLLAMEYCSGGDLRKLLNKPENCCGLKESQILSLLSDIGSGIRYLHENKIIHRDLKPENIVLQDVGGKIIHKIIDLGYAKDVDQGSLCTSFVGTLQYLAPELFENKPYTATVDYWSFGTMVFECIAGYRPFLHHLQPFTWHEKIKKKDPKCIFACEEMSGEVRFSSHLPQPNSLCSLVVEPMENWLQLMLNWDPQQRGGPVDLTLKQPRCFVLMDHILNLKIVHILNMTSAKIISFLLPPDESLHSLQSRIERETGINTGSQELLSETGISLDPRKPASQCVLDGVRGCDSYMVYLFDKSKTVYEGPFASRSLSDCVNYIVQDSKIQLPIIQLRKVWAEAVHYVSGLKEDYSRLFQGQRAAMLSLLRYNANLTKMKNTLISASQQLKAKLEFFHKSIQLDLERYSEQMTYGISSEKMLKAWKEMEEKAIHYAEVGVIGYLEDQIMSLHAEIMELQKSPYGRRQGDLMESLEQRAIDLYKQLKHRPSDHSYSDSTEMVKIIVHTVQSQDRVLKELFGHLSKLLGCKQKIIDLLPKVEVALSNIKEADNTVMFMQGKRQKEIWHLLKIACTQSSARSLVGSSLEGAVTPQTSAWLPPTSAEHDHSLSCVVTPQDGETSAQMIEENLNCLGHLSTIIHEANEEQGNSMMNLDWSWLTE
The note with it: at 0.1 µM.

Assay [7] deals with T2, Inhibitor of nuclear factor kappa-B kinase subunit alpha (Homo sapiens). The note with it: at 1 µM.
The target in assay [8] is T3, Inhibitor of nuclear factor kappa-B kinase subunit beta (Homo sapiens) (UniProt O14920).
T3 sequence (whole entry): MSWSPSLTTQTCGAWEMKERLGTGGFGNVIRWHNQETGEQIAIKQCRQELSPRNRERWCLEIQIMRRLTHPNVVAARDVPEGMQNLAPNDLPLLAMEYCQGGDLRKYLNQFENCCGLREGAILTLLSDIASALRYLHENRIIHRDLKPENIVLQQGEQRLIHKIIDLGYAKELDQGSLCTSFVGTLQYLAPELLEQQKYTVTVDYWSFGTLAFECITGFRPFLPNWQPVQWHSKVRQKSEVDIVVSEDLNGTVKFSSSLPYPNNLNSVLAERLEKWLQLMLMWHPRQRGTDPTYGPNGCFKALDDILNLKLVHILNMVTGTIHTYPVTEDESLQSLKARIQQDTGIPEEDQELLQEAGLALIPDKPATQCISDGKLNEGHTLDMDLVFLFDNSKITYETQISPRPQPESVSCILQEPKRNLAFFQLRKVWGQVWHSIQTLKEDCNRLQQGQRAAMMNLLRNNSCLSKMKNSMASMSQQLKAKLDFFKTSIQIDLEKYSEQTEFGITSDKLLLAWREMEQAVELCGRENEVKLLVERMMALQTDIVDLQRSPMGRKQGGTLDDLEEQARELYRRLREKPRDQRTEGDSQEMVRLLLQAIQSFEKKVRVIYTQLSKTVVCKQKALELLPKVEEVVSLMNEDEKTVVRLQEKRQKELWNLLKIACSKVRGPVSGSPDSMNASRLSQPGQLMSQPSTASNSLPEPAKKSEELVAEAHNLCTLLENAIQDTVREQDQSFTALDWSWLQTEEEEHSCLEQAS
To be noted: at 0.1 µM.

In assay [9] the target is T3, Inhibitor of nuclear factor kappa-B kinase subunit beta (Homo sapiens). The note with it: at 1 µM.
Assay [10] has as its target T4, Inhibitor of nuclear factor kappa-B kinase subunit epsilon (Homo sapiens) (UniProt Q14164).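 Further: mean inhibition of IKKε reported, from the GSK PKIS dataset.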
T4 sequence (whole entry): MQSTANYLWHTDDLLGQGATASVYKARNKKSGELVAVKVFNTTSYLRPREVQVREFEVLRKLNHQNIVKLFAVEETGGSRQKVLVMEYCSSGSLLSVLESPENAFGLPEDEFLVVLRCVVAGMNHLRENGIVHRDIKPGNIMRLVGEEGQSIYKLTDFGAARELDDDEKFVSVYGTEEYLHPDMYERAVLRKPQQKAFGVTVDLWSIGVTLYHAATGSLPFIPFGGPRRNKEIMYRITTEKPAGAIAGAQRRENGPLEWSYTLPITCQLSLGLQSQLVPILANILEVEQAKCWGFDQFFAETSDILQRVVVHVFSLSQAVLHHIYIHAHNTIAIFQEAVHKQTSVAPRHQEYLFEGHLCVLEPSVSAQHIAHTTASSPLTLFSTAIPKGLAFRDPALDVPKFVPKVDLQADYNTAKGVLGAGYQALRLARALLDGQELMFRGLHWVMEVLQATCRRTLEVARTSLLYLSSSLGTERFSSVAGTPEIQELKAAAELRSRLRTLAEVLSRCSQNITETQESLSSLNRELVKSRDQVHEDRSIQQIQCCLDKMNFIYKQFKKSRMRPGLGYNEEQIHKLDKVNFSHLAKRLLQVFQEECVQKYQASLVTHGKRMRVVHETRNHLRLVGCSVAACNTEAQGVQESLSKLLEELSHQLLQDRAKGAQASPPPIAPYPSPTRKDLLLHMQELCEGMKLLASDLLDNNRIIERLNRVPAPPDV
The note with it: at 0.1 µM.

In general, inhibition refers to the change of the read-out against control, counted positive when it falls.

Casein kinase II subunit alpha (Homo sapiens), sequence (P68400 whole entry, looked up): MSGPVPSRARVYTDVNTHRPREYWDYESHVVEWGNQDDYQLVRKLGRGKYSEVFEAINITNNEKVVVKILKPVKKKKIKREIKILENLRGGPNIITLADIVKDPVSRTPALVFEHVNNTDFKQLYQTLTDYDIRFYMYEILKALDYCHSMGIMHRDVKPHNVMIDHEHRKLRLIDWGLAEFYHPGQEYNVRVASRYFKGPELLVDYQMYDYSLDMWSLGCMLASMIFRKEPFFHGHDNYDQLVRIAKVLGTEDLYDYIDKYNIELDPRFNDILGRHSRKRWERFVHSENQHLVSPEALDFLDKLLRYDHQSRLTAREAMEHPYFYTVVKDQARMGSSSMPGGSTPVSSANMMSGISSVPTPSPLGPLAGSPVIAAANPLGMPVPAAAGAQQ
Sphingosine kinase 1 (Homo sapiens), sequence (Q9NYA1 whole entry): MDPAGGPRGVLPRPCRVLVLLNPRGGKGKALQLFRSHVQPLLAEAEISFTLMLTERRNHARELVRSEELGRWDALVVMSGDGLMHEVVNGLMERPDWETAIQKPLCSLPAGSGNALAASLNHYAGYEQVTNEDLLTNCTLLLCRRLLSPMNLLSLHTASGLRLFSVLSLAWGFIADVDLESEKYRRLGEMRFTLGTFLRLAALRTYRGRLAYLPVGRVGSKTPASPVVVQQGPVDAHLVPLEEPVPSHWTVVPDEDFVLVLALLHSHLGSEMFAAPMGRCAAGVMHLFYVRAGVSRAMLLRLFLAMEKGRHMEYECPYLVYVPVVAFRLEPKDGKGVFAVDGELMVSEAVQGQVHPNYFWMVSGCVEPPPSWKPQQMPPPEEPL

As for `COc1cc2ncn(-c3cc(O[C@H](C)c4ccccc4Cl)c(C(N)=O)s3)c2cc1OC`, the inhibition in [1] is -3.88%; in assay [2], 0.33%; in assay [3], -2.47%; in assay [4] it was 5.76%; in assay [5], 19.5%; in assay [6], 6.13%. The inhibition in assay [7] came to 9.16%; in [8], 3.99%; in [9], 6.57%; in assay [10] it was 8.51%.

As for `Cc1nn(C)c2cc(N(C)c3ccnc(Nc4cccc(S(N)(=O)=O)c4)n3)ccc12`, the inhibition was 1.31% in assay [1]; 0.44% in assay [2]; 0.14% in [3]; 2.59% in [4]; 1.94% in [5]; 2.21% in assay [6]. Besides, the inhibition in assay [7] was determined as 3.6%; in assay [8] it was 4.27%; in assay [9] it was 4.54%; in assay [10], 4.1%.

With `NC(=O)c1ccc(-c2nc(-c3ccccn3)c(-c3ccc4c(c3)OCO4)[nH]2)cc1`, the inhibition in [1] is -3.93%; in assay [2], -0.17%; in assay [3] it was -0.84%; in [4] it was 2.1%; in assay [5] it was 4.61%; in assay [6] it was 7.62%. Moreover, the inhibition was 3.19% in assay [8], 3.61% in assay [9] and 3.15% in assay [10].

Regarding `[O-][S+]1CCN(Cc2ccc(-c3ccc4ncnc(Nc5ccc(OCc6ccccc6)c(F)c5)c4c3)o2)CC1`, the inhibition in assay [1] was -3.44%; in assay [2], 0.02%; in assay [4], -1.48%; in assay [5], 1.56%; in [6], 1.7%; in assay [7] it was 1.1%. Moreover, the inhibition was 4.51% in assay [8], -0.14% in [9] and 3.11% in assay [10].

Consider `COc1ccccc1Nc1ncc(-c2ccccc2)o1`, for which the inhibition in [1] was -6.75%; in [2], -0.59%; in assay [3], -0.16%; in assay [4], 6.18%; in assay [5] it was 8.04%; in assay [6], 10.7%. The inhibition in assay [7] is 9.03%; in [8], 9.9%; in assay [9], 9.61%; in assay [10], 9.49%.

Turning to `COc1cc2ncn(-c3cc(OCc4ccccc4C(F)(F)F)c(C(N)=O)s3)c2cc1OC`, the inhibition was -5.26% in [1]; 0.75% in [2]; -2% in assay [3]; 7.47% in assay [4]; 8.83% in assay [5]; 9.42% in [6]. The inhibition amounted to 3.6% in assay [7], 5.69% in [8], 5.75% in assay [9] and 6.51% in [10].

As to `Cc1nnc(-c2ccc(C)c(-c3ccc(C(=O)Nc4cccc(C#N)c4)cc3)c2)o1`, the inhibition came out at 0% in assay [1]; 0% in assay [2]; 1.55% in assay [3]; 1.51% in assay [4]; 6.5% in assay [5]; 7.7% in assay [6]. Further, the inhibition in assay [7] is 4%; in assay [8], 3.09%; in [9], 8.71%; in [10] it was 3.28%.

Regarding `CS(=O)(=O)Nc1ccc(N/C=C2\C(=O)Nc3ccccc32)cc1`, the inhibition in assay [1] is 0.22%; in assay [2], -1.15%; in assay [3] it was 0.65%; in assay [4], 2.93%; in [5], 0.34%; in [6], -1.19%. Moreover, the inhibition in assay [7] was 13.7%; in assay [8] it was -4.89%; in [9] it was -1.38%; in [10] it was -4.27%.

As to `CC1=C(C(=O)Nc2ccc3[nH]ncc3c2)C(c2ccc3ccccc3c2)CC(=O)N1` (stereo not drawn), the inhibition in assay [1] is 0%; in [2], 0.52%; in assay [3], 0.65%; in [4] it was 3.48%; in assay [5], 6.51%; in [6], -1.96%. For the same compound, the inhibition in [7] turned out to be 1.55%; in [8] it was 1.45%; in assay [9], 0.58%; in assay [10], 3.14%.
